Source: PubChem BioAssay
RORg inh: blocks mouse ROR gamma transcriptional activity; P51450; Drosophila S2 Gal4-RORgamma UAS-luciferase reporter, 20 h; Potency, µM (series often up to 53.6 µM), usual class: inhibitors; 310,000 compounds, 5.4% hits; also: nearly all actives have a fitted effect of over 60% in size
Target sequence (P51450 whole entry, looked up, the tested form may be a part): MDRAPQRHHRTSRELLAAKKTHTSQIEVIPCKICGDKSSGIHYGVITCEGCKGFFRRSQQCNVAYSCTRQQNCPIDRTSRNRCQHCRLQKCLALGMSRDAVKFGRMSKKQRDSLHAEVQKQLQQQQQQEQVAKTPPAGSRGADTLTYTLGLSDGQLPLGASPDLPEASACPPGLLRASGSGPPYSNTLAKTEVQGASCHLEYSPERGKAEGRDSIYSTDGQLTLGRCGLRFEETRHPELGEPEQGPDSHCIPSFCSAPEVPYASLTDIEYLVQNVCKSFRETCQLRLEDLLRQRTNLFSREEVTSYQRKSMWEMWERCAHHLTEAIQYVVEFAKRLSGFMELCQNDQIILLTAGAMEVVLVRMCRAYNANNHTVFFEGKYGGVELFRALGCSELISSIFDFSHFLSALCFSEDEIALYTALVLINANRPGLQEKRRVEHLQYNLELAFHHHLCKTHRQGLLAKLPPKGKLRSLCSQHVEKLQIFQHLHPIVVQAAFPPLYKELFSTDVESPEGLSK
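Luciferase reporter read in Schneider cells carrying Gal4-RORγ (mouse) and UAS-Photinus luciferase; cells given compound 1 h before 700 uM copper sulfate induction, then incubated 20 h at ambient temperature.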
VP16 counter: Gal4-VP16 reporter inhibition counter-screen; 310,000 compounds, 3.5% hits; Potency, µM (highest dose often 53.6 µM), usual class: inhibitors; Drosophila S2 Gal4-VP16 UAS-luciferase, luminescence, 20 h;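 also: Gal4-VP16 expression switched on by copper sulfate through the metallothionein promoter; nearly all actives have a fitted effect of over 50% in size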
IL1B secr inh: inhibitors of inflammasome signaling (IL-1 beta secretion) | THP-1 LPS/ATP IL-1B secretion, AlphaLISA, 16 h; active compounds read low | activity change, % at 57.5 µM | 360,000 compounds, 4.7% hits | AID 743279; in the data active = activity change below about -50%; inconclusive = mostly about -30% to -49%
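Secreted IL-1B measured by AlphaLISA bead assay after 16 h compound exposure of THP-1 cells; compounds (final up to 57.5 uM) added 1 h before LPS (250 ng/mL) and ATP (1.25 mM) stimulation; lower signal means less secretion.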
TDP1 cell CPT: growth inhibition of DT40 Tdp1-/-;hTDP1 cells with camptothecin (screen for TDP1 inhibitors) | chicken DT40 Tdp1-/-;hTDP1 cells + 20 nM CPT, ATP luminescence, 48 h | Potency, µM (highest dose often 46.2 µM), hits mostly inhibitors | 420,000 compounds, 12% hits | AID 686979; also: nearly all actives have a fitted effect of over 55% in size
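Cell growth measured by CellTiter-Glo luminescence after a minimum 48 h, 37 C compound exposure with 20 nM CPT in Tdp1-knockout DT40 cells stably expressing hTDP1, seeded 400/well; qHTS titration format.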
DT40 TDP1 no CPT: qHTS for Inhibitors of human tyrosyl-DNA phosphodiesterase 1 (TDP1): qHTS in cells in absence of CPT | DT40 Tdp1-/- hTDP1 cells, no CPT, ATP luminescence, 48 h | Potency, µM (titrated, usually from 46.2 µM), actives largely listed as inhibitors | 420,000 compounds, 15% hits | AID 686978, 2013; also: nearly all actives have a fitted effect of over 55% in size
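Camptothecin absent (DMSO only). Human TDP1-complemented DT40 knockout cells, 400 cells/well, 37 °C for minimum 48 hr; ATP measured via CellTiter-Glo, 30 min dark incubation, luminescence.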
ELG1 DNA repair: ELG1-dependent DNA repair inhibition. HEK293T ELG1-luciferase reporter, luminescence, 16 h; DNA damage induced by 5-fluorouridine. Potency, µM (highest dose often 46.1 µM), actives largely listed as inhibitors. 330,000 compounds, 2.3% hits. AID 504467; also: nearly all actives have a fitted effect of over 55% in size
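In this reporter screen, reduction of luminescence relative to DMSO vehicle indicated activity. Compounds and 5-fluorouridine were added together to 2,000 cells per well, incubated for 16 hr at 37 °C, then developed with ONE-Glo.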
Hits are given with their value; i = inactive; ? = inconclusive; nt = not tested or not shown; [ ] = another dose, or the depositor's remark. Hits are enriched below; roughly 21% of the tested compounds scored in any of these assays. Unless noted, calls follow the shape of the dose curve; as a rule, active = well fitted curve in the direction sought with a large enough effect; inconclusive = small, poorly fitted or top-dose-only effect, or another doubt; inactive = no such curve, though single readings can be large; an effect the other way counts as inactive or inconclusive.

SMILES | RORg inh | VP16 counter | IL1B secr inh | TDP1 cell CPT | DT40 TDP1 no CPT | ELG1 DNA repair
COc1ccc2c(-c3ccc(S(N)(=O)=O)cc3)c(-c3ccc(S(C)(=O)=O)cc3)sc2c1 | nt | nt | i | 23µM | ? | ?
CCC(=O)N1CCN(c2ccc(NC(=O)COc3cccc(C)c3C)cc2)CC1 | i | i | i | ? | 18µM | ?
CCCOc1c(OC)cccc1C1CC(=O)Nc2cc3c(cc21)OCCO3 (stereo unspecified) | i | i | i | ? | 13µM | i
COc1cccc(CNC(=O)CCc2c(C)nn(-c3ccc(N4CCCC4)nn3)c2C)c1 | nt | nt | nt | i | ? | nt
Cn1c(=O)c(CCc2ccccc2)nc2cnc(N3CCOCC3)nc21 | ? | i | nt | i | i | nt
O=C(Nc1ccc(N2CCN(C(=O)c3cccs3)CC2)c(Cl)c1)c1cccnc1 | i | i | -79 | ? | ? | 6.5µM
O=C(CCC1N=C2c3ccccc3N=C(SCc3ccccc3F)N2C1=O)NCc1ccccc1 (stereo unspecified) | nt | nt | nt | ? | 18µM | nt
CCOC(=O)C1CCN(C(=O)C2(NC(=O)Nc3ccc(F)cc3F)CCCCC2)CC1 | i | i | -127.8 | i | i | i
CCCc1cc(C(=O)OC)c2ccccc2n1 | i | i | i | i | ? | i
CC1(C(=O)Nc2ccc(Cl)cc2)Cc2c(-c3cccc(C(F)(F)F)c3)ccnc2O1 (stereo unspecified) | nt | nt | i | ? | 23µM | nt
CCOc1cc(/C=N/Nc2nnc(C)n2N)ccc1OC(C)=O | 11.2µM | ? | i | ? | 16.4µM | ?
CCNC(=O)c1c2c(nc3ccccc13)C(=O)N(C1CCCCC1)C2 | nt | nt | nt | i | i | nt
O=C(O)CCCCCN1C(=O)/C(=C\c2ccncc2)SC1=S | 13µM | 10µM | -99 | 23µM | 23µM | ?
COc1ccc(NC(=O)c2sc3nc(N4CCOCC4)c4c(c3c2N)CC(C)(C)OC4)c(OC)c1 | i | i | i | ? | i | ?
CCC(=O)N1CCc2cc(S(=O)(=O)NC(CC(C)C)C(=O)NCc3cccc(OC)c3)ccc21 (stereo unspecified) | nt | nt | nt | i | i | nt
CCOc1ccc(NC2SC(=O)N(Cc3ccccc3)C2=O)cc1 (stereo unspecified) | nt | nt | nt | i | i | nt
CC(C)(C)OC(=O)N1CCC(c2c(C(=O)Nc3ccc4c(c3)OCCO4)cnn2-c2ccccc2)CC1 | nt | nt | nt | 23.1µM | 18.4µM | nt
Cc1ccc(S(=O)(=O)N(C)C)cc1NC(=O)COC(=O)c1cccs1 | nt | nt | i | i | i | nt
Cc1ccc(Cl)c(OCC(=O)OCC(=O)c2ccc[nH]2)c1 | nt | nt | i | ? | i | i
CC(=O)NC(c1ccc(F)c(F)c1)c1nc(-c2cccc(C(=O)O)c2)cs1 (stereo unspecified) | nt | nt | i | i | i | nt
Cc1[nH]nc(-c2ccc(OCc3cnn(-c4ccccc4)c3)c(C)c2O)c1Oc1ccccc1 | 7.9µM | ? | i | i | ? | i
COc1cc(CNC(=O)C2CC(O)CN2C(=O)Nc2ccccc2)cc(OC)c1OC (stereo unspecified) | nt | nt | i | i | i | nt
Cc1ccc(NC(=O)CN(C)C(=O)C(c2ccccc2)c2ccccc2)cc1 | nt | nt | i | ? | ? | i
CC1CCCN(c2ccc(C(=O)Nc3ccc4c(c3)OCO4)cc2[N+](=O)[O-])C1 (stereo unspecified) | ? | i | -66 | ? | 21µM | 21µM
COC(=O)C/C=C/C(C)C(OCc1cccc(Br)c1)C(C)C(OC)C1CCCCC1 (stereo unspecified) | i[10 µM] | i[10 µM] | nt | nt | nt | nt
SMILES | RORg inh | VP16 counter | IL1B secr inh | TDP1 cell CPT | DT40 TDP1 no CPT | ELG1 DNA repair
O=C(N/N=C/c1c(Cl)cccc1Cl)c1n[nH]c2c1CCCC2 | i | i | i | 23µM | 12µM | ?
Cc1cnc(SCc2ccccn2)nc1C1CCCN(C(=O)c2noc3c2CCCC3)C1 (stereo unspecified) | nt | nt | nt | 10µM | 15µM | nt
Cc1nn2c(=O)cc(COC(=O)Cc3ccccc3)nc2s1 | nt | nt | nt | i | i | nt
COc1ccc(-c2csc(NC(=O)COc3ccc(N(C)S(=O)(=O)c4ccc(C)cc4)cc3)n2)cc1 | i | i | i | 5.2µM | 6.5µM | 7.3µM
OCc1cc(-c2ccccn2)no1 | nt | nt | i | i | i | ?
C=CCn1c(C)cc(-c2csc(NC(=O)C3CCN(c4ncnc5sc(C)c(C)c45)CC3)n2)c1C | nt | nt | i | ? | 21µM | nt
Cc1cc(C)c(S(=O)(=O)NCc2ccncc2)c(C)c1 | ? | 8.9µM | i | 7.3µM | 7.3µM | ?
COc1cccc(N2CCN(S(=O)(=O)c3ccc(-c4cc(C(F)(F)F)on4)s3)CC2)c1 | nt | nt | nt | i | i | nt
COc1ccc(/C=N/NS(=O)(=O)c2ccc(C)cc2)cc1OC(=O)c1ccc(C)cc1 | i | i | i | i | i | i
COc1ccc(CN2CCC3C=CCC(C(=O)O)C3C2=O)cc1OC (stereo unspecified) | i | i | nt | nt | nt | nt
Cc1ccccc1-n1cc(C(=O)c2cc(Cl)ccc2O)cc(C#N)c1=O | ? | i | i | ? | 12µM | ?
CCC1(c2ccccc2)ON(c2c(Br)cccc2Br)C1=O (stereo unspecified) | nt | nt | -97 | 18µM | 16µM | ?
CC1=C(C(=O)NCc2ccccc2)C(c2cccs2)NC(=S)N1 (stereo unspecified) | i | i | i | i | i | i
Cc1cc(C)cc(NC(=O)Cn2nnc(-c3ccccc3F)n2)c1 | nt | nt | nt | i | ? | nt
Cc1ccccc1-c1ccc2ncnc(NCc3cccnc3)c2c1 | i | ? | nt | ? | ? | nt
CCn1nc(NS(=O)(=O)c2ccccc2)c2cc3ccccc3nc21 | i | i | i | 23µM | ? | i
COc1cc(NCCCn2cnc3c(OC)ncnc32)cc(OC)c1OC | nt | nt | i | i | i | nt
Cc1ccc(-c2c(C#N)c(N)n3c(nc4ccccc43)c2C#N)cc1 | ? | ? | i | 21µM | 16µM | 18µM
CC(=O)N=C1C=CC(=CN(O)C(C)(C)Cc2ccccc2)C=C1 | nt | nt | i | i | i | i
CCN1C(=O)/C(=c2\o/c(=C3\C=Cc4ccccc4N3CC)c(=O)n2CC)SC1=S | i | i | i | i | i | i
CCC1(C)Cc2ccccc2-c2nc(NCCO)n(-c3ccccc3)c(=O)c21 (stereo unspecified) | i | i | i | 4.11µM | 4.61µM | i
C#CCOCCOCCOCCNc1nc(N2CCN(C(=O)CCCCCCCCCCNC(=O)[C@@H](CCSC)n3cc(CCO)nn3)CC2)nc(N2CCN(C(=O)CCCCCCCCCCNC(=O)[C@H](CO)n3cc(CCCCCN)nn3)CC2)n1 | nt | nt | -82.2 | ? | ? | i
CC(=O)N1CCN(c2ccccc2NC(=O)c2cc3ccccc3o2)CC1 | ? | i | ? | ? | ? | 14.6µM
O=C(Nc1cccc(Cl)c1)Nc1ccc2nccnc2c1 | i | i | ? | ? | ? | ?
CCC(=O)Nc1ccc(-c2nc3ccccc3c(=O)o2)cc1 | i | 15.8µM | i | i | i | i
